In the library only some 1.7% were active in any assay of this set; here they are far more common.
RecA splice inh = Mtb RecA intein splicing inhibition. P9WHJ3. cell-free RecA intein splicing, fluorescence. inhibition, % (no concentration beside the values). 0.75% of 290,000 active; in the data active = inhibition above about 30%;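 note: 0% = vehicle wells and 100% = reference inhibitor control wells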
3CLpro inhibitor = SARS-CoV 3CLpro protease inhibition | P0C6X7 | recombinant SARS-CoV 3CLpro, quenched FRET peptide cleavage | 0.14% of 290,000 active | inhibition, % at 6 µM; in the data active = inhibition above about 12%
PriA SSB inh = inhibitors of Klebsiella pneumoniae PriA binding to SSB C-terminal tail; AlphaScreen SSBct-PriA binding, biotinylated peptide; inhibition, % at 33 µM; 0.6% of 430,000 active; in the data active = inhibition mostly above about 37%, no sharp cut-off; inactive = mostly below about 20%;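 note: plate controls were negative control peptide for no effect and reference peptide for full effect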
CCHF vOTU inh-1 = CCHFV vOTU protease inhibition | Pep-AMC fluorescence | inhibition, % at 11.5 µM | 0.55% of 370,000 active | AID 651958; note: 0% = vehicle wells with enzyme and 100% = no enzyme wells
VHR inh abs = DUSP3 (human) phosphatase inhibition; recombinant VHR phosphatase, pNPP absorbance; inhibition, % at 13.3 µM; 0.52% of 290,000 active; AID 1654; in the data active = inhibition above about 50%
Target sequence (P51452 whole entry, looked up): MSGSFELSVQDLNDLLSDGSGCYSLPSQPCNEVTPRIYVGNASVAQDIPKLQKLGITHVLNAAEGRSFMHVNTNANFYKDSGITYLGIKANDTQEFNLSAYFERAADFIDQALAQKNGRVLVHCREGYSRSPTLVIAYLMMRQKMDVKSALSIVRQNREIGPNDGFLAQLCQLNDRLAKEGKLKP
CCHF vOTU inh-2 = confirmation of CCHF virus vOTU protease inhibitors; shares compounds with CCHF vOTU inh-1; Recombinant CCHFV vOTU, Pep-AMC fluorescence; inhibition, % at 11.5 µM; 17% of 1,900 active
* hit, by the source's call; i = inactive; . = not tested or not shown. Cut-off read from the data, not from the text of the source, unless noted: active = inhibition above about 30%; inactive = the rest.

SMILES | RecA splice inh | 3CLpro inhibitor | PriA SSB inh | CCHF vOTU inh-1 | VHR inh abs | CCHF vOTU inh-2
Cc1ccc(NC(=O)CCCNS(=O)(=O)c2ccc(Cl)cc2)cc1 | . | . | -7.0 | . | . | .
CCCCN1C(=S)NC[C@@H]1c1ccccc1 | 0.2 | 3.9 | -1.7 | 33.3* | -4.1 | 3.7
Cc1cc(C)c(S(=O)(=O)N2CCC(Oc3ncccc3C#N)CC2)c(C)c1 | . | . | -12.0 | . | . | .
O=C(CCN1C(=O)/C(=C\c2ccco2)SC1=S)Nc1ccc(C(=O)O)c(O)c1 | 26.2 | 7.0 | -2.1 | 33.6* | -9.0 | 6.2
O=C1c2ccccc2C(=O)N1CC1=NCCc2ccccc21 | 1.7 | -6.8 | -6.6 | 39.4* | 31.5 | -14.8
Cc1ccc(CNC(=O)CSc2nc(=O)n3ccc(C)cc3n2)cc1 | . | . | . | 40.1* | . | 5.2
COc1ccc(CNC(=O)C(=O)c2cn(CC(=O)N3CCCC3)c3ccccc23)cc1 | -0.1 | 2.0 | 2.3 | 13.6 | 5.0 | .
COc1ccc(C(=S)N2CCN(C(=S)c3ccccn3)CC2)cc1 | . | . | -7.0 | . | . | .
CCc1noc(C)c1C(=O)Nc1ccc(Cl)c(S(=O)(=O)N2CCCCC2)c1 | 4.9 | . | -15.1 | 32.0* | . | -9.4
CCOc1cccc2cc(-c3nnc(N)o3)oc12 | . | . | -7.0 | . | . | .
COc1cccc(CC(=O)NCC2CCN(c3ncccn3)CC2)c1 | . | . | -9.0 | . | . | .
O=C(CSC1CCCC1)N[C@H]1CCN(c2ccc(C(F)(F)F)cn2)C1 | . | . | -2.0 | . | . | .
Cc1ccc2c(c1)c1c(n2CC(O)CNC(C)(C)C)CCCC1 (stereo not drawn) | . | -2.1 | 20.3 | 56.9* | 0.4 | -13.7
Cc1cccc(NC(=O)c2sc3nc4c(c(-c5cccs5)c3c2N)CN(C)CC4)c1 | -9.2 | -13.8 | -2.8 | 30.2* | 0.0 | 48.1*
CCCCCCCCN1C(=O)[C@H](CC(=O)NCc2ccc(OC)c(OC)c2)C[C@@]2(C(=O)OCC)CCCC=C12 | . | . | . | 39.1* | . | 16.2
Cn1c(Cc2cccs2)nnc1SCC(=O)Nc1ccc2cn[nH]c2c1 | . | . | . | 31.4* | . | 4.5
CCOC(=O)c1sc(NC(=O)Nc2cccc(Cl)c2)cc1C | 1.6 | -1.2 | 2.5 | 30.4* | 11.3 | 0.3
O=C(COC(=O)c1ccc([N+](=O)[O-])s1)Nc1ncc(C(F)(F)F)cc1Cl | -0.6 | -1.7 | 6.3 | 49.1* | 17.7 | 64.0*
CC(=O)c1ccc(C(=O)Nc2nc(-c3ccc(C(C)C)cc3)cs2)cc1 | . | . | -2.0 | . | . | .
COc1ccccc1/C=C1\SC(=S)N(NS(=O)(=O)c2ccc(C)cc2)C1=O | 2.9 | 4.2 | -1.4 | 35.6* | 10.4 | 1.4
Oc1ccc(NCc2cccs2)cc1 | -5.7 | -0.4 | 13.6 | 87.8* | -3.5 | -4.8
COc1cc(NCCCCC(C)N)c2nccc(C)c2c1 (stereo not drawn) | . | . | . | 57.1* | . | 44.6*
COc1ccc(C(=O)NCc2cncc(-c3cccs3)c2)cc1F | . | . | 0.0 | . | . | .
Cc1cc2c(c(=O)n1Cc1cccnc1)C(c1cccc(Cl)c1Cl)C(C#N)=C(N)O2 (stereo not drawn) | . | . | -6.0 | . | . | .
CC1CCCN(c2oc(-c3cccc4ccccc34)nc2C#N)C1 (stereo not drawn) | 0.0 | -1.8 | -10.6 | -13.0 | 7.8 | .
SMILES | RecA splice inh | 3CLpro inhibitor | PriA SSB inh | CCHF vOTU inh-1 | VHR inh abs | CCHF vOTU inh-2
COCCNC(=O)CSc1nc(=O)n2cc(C)ccc2n1 | . | . | 8.0 | . | . | .
CC(=C\c1ccccc1)/C=C1/SC(=S)N(C(C(=O)O)C(C)C)C1=O (stereo not drawn) | 13.2 | -1.1 | -4.4 | 32.0* | 4.2 | 12.3
O=C(Oc1ccc2ccc(O)cc2c1)C1CCCCC1 | -0.3 | 5.2 | 1.9 | 16.7 | 22.5 | .
O=C(O)c1cccc(Cn2c(Cl)c(C=NNC(=O)c3ccccc3)sc2=O)c1 | . | . | -5.4 | . | . | .
CC(C)(C=O)C1=CC(=O)c2ccccc2C1=O | . | -2.5 | 17.3 | 79.3* | 47.0 | -27.4
O=C1CCn2c1c(O)c1ccccc1c2=O | . | . | 9.3 | 95.0* | . | 34.3*
O=c1[nH]c(C2CCCN(S(=O)(=O)Cc3ccccc3)C2)nc2c1nnn2Cc1cccc(Cl)c1 (stereo not drawn) | -1.2 | 1.4 | -0.2 | 29.9* | 24.1 | -4.9
CN(C)C[C@H]1CSCCCN1C(=O)c1cc(-c2ccc(F)cc2)nn1C | . | . | -5.0 | . | . | .
CN(C)c1ccc(C=c2c3ccccc3n3c2c2c([n+]3C)CCCC2)cc1 | . | . | 59.6 | 34.6* | . | -1.5
Cc1cn2c(=O)c(C(=O)Nc3cccc(Cl)c3C)cnc2s1 | . | . | 3.0 | . | . | .
CCCCCNC(=O)c1cc2nc(C)ccc2o1 | . | . | 6.0 | . | . | .
CCOC(=O)CCCCCC(=O)Nc1ccc2c(c1)C(=O)N([C@H](C)CO)C[C@H](C)[C@@H](CN(C)C(=O)Nc1ccccc1)OCCCC[C@@H](C)O2 | . | . | . | 38.1* | . | -11.5
COc1ccc(NC(=O)Cn2cnc(-c3ccc(F)cc3)cc2=O)cc1OC | . | . | -10.0 | . | . | .
COc1cccc2c1C(=O)c1c(O)c3c(c(O)c1C2=O)C[C@@](O)(C(=O)CO)C[C@@H]3O[C@H]1C[C@H](N)[C@H](O)[C@H](C)O1 | -7.8 | -9.8 | 33.0 | 40.8* | 4.7 | 30.5*
CCc1nnc(N/N=C/c2c(C)[nH]c3ccccc23)n1N | -3.4 | 1.9 | . | 112.4* | 28.8 | -10.6
CNCc1ccccc1Sc1cc(O)ccc1O | . | 0.5 | 36.4 | 29.7* | -7.8 | 3.6
CC1CCCC(NC(=O)COC(=O)c2ccc([N+](=O)[O-])s2)C1C (stereo not drawn) | . | . | 1.3 | 66.2* | . | 61.3*
Cc1ccc(C)c(N2CCN(c3ccc(S(=O)(=O)C4CCCCC4)nn3)CC2)c1 | . | . | -8.0 | . | . | .
N#C/C(=C\N1CCN(c2cccc(Cl)c2)CC1)C(=O)NCc1ccco1 | . | . | -9.0 | . | . | .
O=C(Oc1cccc(C(=S)N2CCOCC2)c1)c1ccc([N+](=O)[O-])cc1[N+](=O)[O-] | 4.8 | -2.4 | 15.1 | 2.0 | 23.1 | .
C/C(=N\NC(=S)NCc1ccccc1)c1ccco1 | -0.5 | 1.3 | . | -2.3 | -3.0 | .
O=C(Cc1csc(NC(=O)c2ccsc2)n1)NCCn1nc(-c2ccco2)ccc1=O | . | . | -4.0 | . | . | .
